Test results: the supplement of paper PMC4709259
Structures can show the parent of a compound that is named as a salt. ± gives the standard deviation.

test system: Jurkat; test: cell count relative to DMSO control (fraction of control); higher = more cells (less growth inhibition); conditions: 48 h

First: Cc1ccc(/C(=C\CN2CCCC2)c2cccc(/C=C/C(=O)O)n2)cc1 [Acrivastine] (concentration: 5 µM)
Second: Cc1ccc(S(=O)(=O)NC(=O)NN2CCCCCC2)cc1 [Tolazamide] (concentration: 25 µM)
The cell count of the first is higher: 0.976 ± 0.12 for the first, 0.657 ± 0.12 for the second.

Cc1oncc1C(=O)Nc1ccc(C(F)(F)F)cc1 [Leflunomide] (concentration: 25 µM) and O=C(O)c1cc(-c2ccc(F)cc2F)ccc1O [Diflunisal] (concentration: 25 µM) are within error of each other in cell count: 0.606 ± 0.038 for the first, 0.666 ± 0.13 for the second.

C[C@H]1C[C@H]2[C@@H]3CCC4=CC(=O)C=C[C@]4(C)[C@@]3(F)[C@@H](O)C[C@]2(C)[C@@]1(O)C(=O)CO [Betamethasone] (concentration: 25 µM) and CCC(=O)O[C@]1(C(=O)CCl)[C@@H](C)C[C@H]2[C@@H]3CCC4=CC(=O)C=C[C@]4(C)[C@@]3(F)[C@@H](O)C[C@@]21C [Clobetasol Propionate] (concentration: 25 µM) are within error of each other in cell count: 0.764 ± 0.084 for the first, 0.881 ± 0.18 for the second.

First: CC(C(=O)O)c1ccc(-c2ccccc2)c(F)c1 (centres undefined) [Flurbiprofen] (concentration: 25 µM)
Second: CC(C)n1c(/C=C/[C@H](O)C[C@H](O)CC(=O)O)c(-c2ccc(F)cc2)c2ccccc21 [Fluvastatin·Na] (concentration: 25 µM)
The cell count of the first is higher: 0.881 ± 0.083 for the first, 0.492 ± 0.12 for the second.

Going from CC(C)C[C@H](NC(=O)[C@@H](Cc1c[nH]c2ccccc12)NC(=O)[C@H](Cc1ccc(O)cc1)NC(=O)[C@H](CO)NC(=O)[C@H](Cc1c[nH]c2ccccc12)NC(=O)[C@H](Cc1cnc[nH]1)NC(=O)[C@@H]1CCC(=O)N1)C(=O)N[C@@H](CCCN=C(N)N)C(=O)N1CCC[C@H]1C(=O)NCC(N)=O [Triptorelin Acetate] (concentration: 25 µM) to CC1CNc2c(cccc2S(=O)(=O)N[C@@H](CCCNC(=N)N)C(=O)N2CC[C@@H](C)C[C@@H]2C(=O)O)C1 (some centres undefined) [Argatroban] (concentration: 25 µM), the cell count rises from 0.458 ± 0.081 to 0.702 ± 0.023.

Going from Cc1nnc(SCC2=C(C(=O)O)N3C(=O)[C@@H](NC(=O)Cn4cnnn4)[C@H]3SC2)s1 [Cefazolin·Na] (concentration: 25 µM) to CO/N=C(\C(=O)N[C@@H]1C(=O)N2C(C(=O)O)=C(COC(C)=O)CS[C@H]12)c1csc(N)n1 [Cefotaxime Acid] (concentration: 25 µM), the cell count rises from 0.768 ± 0.013 to 0.957 ± 0.025.

Compared with Nc1cc(-c2ccncc2)c[nH]c1=O [Amrinone] (concentration: 25 µM), NNC(=O)c1ccncc1 [Isoniazid] (concentration: 25 µM) is higher in cell count: 0.256 ± 0.064 for the first, 0.925 ± 0.019 for the second.

Going from CC#C[C@]1(O)CC[C@H]2[C@@H]3CCC4=CC(=O)CCC4=C3[C@@H](c3ccc(N(C)C)cc3)C[C@@]21C [Mifepristone] (concentration: 25 µM) to C#C[C@]1(O)CC[C@H]2[C@@H]3CCC4=CC(=O)CC[C@@H]4[C@H]3CC[C@@]21CC [Levonorgestrel] (concentration: 25 µM), the cell count rises from 0.424 ± 0.054 to 0.903 ± 0.046.

CC(=O)NC[C@H]1CN(c2ccc(N3CCOCC3)c(F)c2)C(=O)O1 [Linezolid] (concentration: 25 µM) and COc1cc2nc(N3CCN(C(=O)C4COc5ccccc5O4)CC3)nc(N)c2cc1OC (centres undefined) [Doxazosin Mesylate] (concentration: 2.5 µM) are within error of each other in cell count: 0.718 ± 0.084 for the first, 0.79 ± 0.13 for the second.

Nc1nc2c(ncn2COCCO)c(=O)[nH]1 [Acyclovir (Acycloguanosine) Zovirax] (concentration: 25 µM) and Nc1nnc(-c2cccc(Cl)c2Cl)c(N)n1 [Lamotrigine] (concentration: 25 µM) are within error of each other in cell count: 0.842 ± 0.022 for the first, 0.734 ± 0.16 for the second.

Going from CO[C@@]1(NC(=O)C2SC(=C(C(N)=O)C(=O)O)S2)C(=O)N2C(C(=O)O)=C(CSc3nnnn3C)CS[C@@H]21 (some centres undefined) [Cefotetan Disodium] (concentration: 25 µM) to C[C@H]1c2cccc(O)c2C(O)=C2C(=O)[C@]3(O)C(O)=C(C(N)=O)C(=O)[C@@H](N(C)C)[C@@H]3[C@@H](O)[C@@H]21 [Doxycycline Monohydrate] (concentration: 25 µM), the cell count falls from 0.831 ± 0.075 to 0.266 ± 0.051.

First: CC(C[N+](C)(C)C)OC(N)=O (centres undefined) [Bethanechol Chloride] (concentration: 25 µM)
Second: CC(c1cc2ccccc2s1)N(O)C(N)=O (centres undefined) [Zileuton] (concentration: 25 µM)
The cell count of the first is lower: 0.393 ± 0.12 for the first, 0.839 ± 0.068 for the second.

Compared with CCC1(c2ccccc2)C(=O)NCNC1=O [Primidone] (concentration: 25 µM), CN1CCN2c3ncccc3Cc3ccccc3C2C1 (centres undefined) [Mirtazapine] (concentration: 25 µM) is higher in cell count: 0.618 ± 0.18 for the first, 0.951 ± 0.02 for the second.

Clc1ccc(COC(Cn2ccnc2)c2ccc(Cl)cc2Cl)c(Cl)c1 (centres undefined) [Miconazole] (concentration: 25 µM) and Clc1ccc(COC(Cn2ccnc2)c2ccc(Cl)cc2Cl)cc1 (centres undefined) [Econazole Nitrate] (concentration: 25 µM) are within error of each other in cell count: 0.586 ± 0.11 for the first, 0.774 ± 0.096 for the second.

COc1cccc2c1C(=O)c1c(O)c3c(c(O)c1C2=O)C[C@@](O)(C(C)=O)C[C@@H]3O[C@H]1C[C@H](N)[C@H](O)[C@H](C)O1 [Daunorubicin·HCl] (concentration: 25 nM) and C[C@]12C=CC(=O)C=C1CC[C@@H]1[C@@H]2[C@@H](O)C[C@@]2(C)[C@H]1CC[C@]2(O)C(=O)CO [Prednisolone] (concentration: 25 µM) are within error of each other in cell count: 0.711 ± 0.11 for the first, 0.836 ± 0.14 for the second.

First: CC(C)(C)NC[C@H](O)c1ccc(O)c(CO)c1 [Levalbuterol·HCl] (concentration: 25 µM)
Second: CN(C)CC(c1ccc(O)cc1)C1(O)CCCCC1 (centres undefined) [Desvenlafaxine Succinate Hydrate] (concentration: 25 µM)
The cell count of the first is higher: 1.14 ± 0.14 for the first, 0.64 ± 0.09 for the second.

CN(C)CCC=C1c2ccccc2COc2ccccc21 [Doxepin·HCl] (concentration: 25 µM) and NC1=NCC2c3ccccc3Cc3ccccc3N12 (centres undefined) [Epinastine·HCl] (concentration: 25 µM) are within error of each other in cell count: 0.988 ± 0.13 for the first, 1.06 ± 0.077 for the second.

Clc1ccc2nsnc2c1NC1=NCCN1 [Tizanidine·HCl] (concentration: 25 µM) and Cc1cccc(Nc2ccncc2S(=O)(=O)NC(=O)NC(C)C)c1 [Torsemide] (concentration: 25 µM) are within error of each other in cell count: 0.771 ± 0.054 for the first, 0.866 ± 0.042 for the second.

CCN(CC)C(=O)/C(C#N)=C/c1cc(O)c(O)c([N+](=O)[O-])c1 [Entacapone] (concentration: 25 µM) and CCC[C@H](N[C@@H](C)C(=O)N1[C@H](C(=O)O)C[C@@H]2CCCC[C@@H]21)C(=O)OCC [Perindopril Erbumine] (concentration: 25 µM) are within error of each other in cell count: 0.519 ± 0.059 for the first, 0.637 ± 0.091 for the second.

Work on CC(=O)NO [Acetohydroxamic Acid] (concentration: 25 µM) yielded a cell count of 0.755 ± 0.016.
